Compound activity from PubChem BioAssay.
Shown are actives, neighbours in structure and some others; about 6.2% of the full set was active somewhere.
HT1080NT lethal: qHTS for induction of synthetic lethality in tumor cells producing 2HG: qHTS for the HT-1080-NT fibrosarcoma cell line; HT-1080-NT fibrosarcoma viability, CellTiter-Glo ATP luminescence, 48 h; Potency, µM (series often up to 46.1 µM), inactives show top-dose activity, negative = less viability, actives largely listed as cytotoxic; 1.6% of 360,000 active; AID 686970, 2013;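 further: NT is the 2HG producing partner of a matched IDH1 knockdown line; 0% = DMSO-treated cells and -100% = media-only wells without cells; nearly all actives have a fitted effect of over 55% in size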
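Toxicity toward the 2HG-producing NT line was scored as %Activity, normalised to DMSO and no-cell wells, from CellTiter-Glo luminescence after 48 hours' treatment.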
HT1080 IDH1KD tx: qHTS for induction of synthetic lethality in tumor cells producing 2HG: qHTS for the HT-1080-IDH1KD cell line; HT-1080 IDH1 knockdown viability, ATP luminescence, 48 h; AID 686971, 2013; 2% of 360,000 active; Potency, µM (highest dose often 46.1 µM), inactives show at the top dose activity, negative = toxicity, most hits filed as cytotoxic;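 further: 0% = DMSO wells and -100% = cell-free medium wells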
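CellTiter-Glo luminescence after 48 h compound exposure at 37 degrees C of IDH1-knockdown HT-1080 cells in 5% FBS RPMI. %Activity scaled between DMSO wells and cell-free media wells, with curves fitted and assigned curve classes.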
KB-V1 MDR tox: qHTS assay for MDR1-selective chemotherapeutics: Primary screen using the drug-selected MDR subline cells KB-V1; 3.4% of 400,000 active; Potency, µM (series often up to 46.1 µM), most hits filed as cytotoxic; KB-V1 MDR cells viability, CellTiter-Glo, 72 h; further: on the % scale 0 is the no-effect control and ±100 the full control effect; nearly all actives have a fitted effect of over 60% in size
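qHTS viability screen in drug-selected KB-V1 MDR cells: 72 h compound treatment at 37 degrees C, ATP luminescence end point.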
ATXN viability: Viability Counterscreen for Primary qHTS for Inhibitors of ATXN expression; S2 cells (HEK-293 line with an ATXN2-luciferase reporter) viability, CellTiter-Fluor protease fluorescence, 24 h; Potency, µM (titrated, usually from 56.7 µM), actives largely listed as cytotoxic; 0.49% of 400,000 active; AID 651635, 2014; further: nearly all actives have a fitted effect of over 40% in size
KB-3-1 cytotox: qHTS assay for MDR1-selective chemotherapeutics: Primary screen using the parental adenocarcinoma cell KB-3-1; Potency, µM (doses to about 46.1 µM), actives largely listed as cytotoxic; AID 1347075, 2019; KB-3-1 viability, CellTiter-Glo ATP luminescence, 72 h; 1.4% of 400,000 active; further: on the % scale 0 is the no-effect control and ±100 the full control effect; nearly all actives have a fitted effect of over 60% in size
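Cytotoxicity measured as CellTiter-Glo luminescence after 72 h at 37 C. Compound titrations were pinned onto drug-naive KB-3-1 parental adenocarcinoma cells grown in DMEM with 10% FBS, and normalized data fitted to concentration-response curves.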
ATXN2 expr inh: Primary qHTS for Inhibitors of ATXN expression | Potency, µM (doses to about 57 µM), inactives show at the top dose activity change, negative = inhibition, usual class: inhibitors | AID 1745845, 2022 | HEK-293 ATXN2-luciferase reporter, luminescence, 24 h | 0.72% of 360,000 active; further: on the % scale 0 is the no-effect control and ±100 the full control effect; nearly all actives have a fitted effect of over 55% in size
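qHTS (up to 57 uM final) was run with 24 h compound exposure of reporter cells at 37 °C. Each well was multiplexed: SteadyGlo luminescence measured ATXN2-luciferase expression after a fluorogenic Gly-Phe-AFC viability readout (25 uM final).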
The depositor's hits bear a star; i = inactive; ? = inconclusive; . = not tested or not shown. The call rests on the fitted dose curve; in most records, active means well fitted curve in the direction sought with a large enough effect; inconclusive means small, poorly fitted or top-dose-only effect, or another doubt; inactive means no such curve, though single readings can be large; an effect the other way counts as inactive or inconclusive. Potency means the concentration at half of the fitted maximal effect.

SMILES	HT1080NT lethal	HT1080 IDH1KD tx	KB-V1 MDR tox	ATXN viability	KB-3-1 cytotox	ATXN2 expr inh
COC1C(CO)OC(n2c3c(Cl)cccc3c3c4c(c5c6cccc(Cl)c6[nH]c5c32)C(=O)NC4=O)C(O)C1O (stereo unspecified)	4.6µM*	5.8µM*	i	?	8.2µM*	?
Cc1ccc(C)c(N(CC(=O)N/N=C/c2ccc(-c3ccc([N+](=O)[O-])cc3)o2)S(=O)(=O)c2ccccc2)c1	-3%	-4%	i	i	i	-19%
CC(C)(C)NC(=O)NCC1CCCC1NC(=O)NC(C)(C)C (stereo unspecified)	0%	1%	26µM*	i	i	.
Cc1ccc(S(=O)(=O)NCCC(c2ccccc2)c2ccco2)cc1 (stereo unspecified)	-1%	-6%	23µM*	i	i	-1%
CCOC(=O)c1ccc(NC(=O)CSc2nc3ccccc3c(=O)n2CCNC(C)=O)cc1	.	.	i	i	i	-1%
CCC(c1nnnn1Cc1ccccc1)N1CCN(c2ccccc2)CC1 (stereo unspecified)	-1%	8%	23µM*	i	i	-18%
CCOC(=O)c1cnc2ccc(Br)cc2c1NCCN1CCOCC1	.	.	i	i	i	-2%
Cn1c(Cc2ccccc2)nnc1SCC(=O)c1ccc(Br)s1	2%	3%	13µM*	i	?	-9%
CCc1ccc(NC(=O)CSc2nc3n[nH]c(C)c3c(=N)n2-c2cccc(OC)c2)cc1	?	11µM*	?	i	i	-11%
COc1ccc(OCc2cc(C(=O)N3CCCC(O)C3)no2)c2ccccc12 (stereo unspecified)	-19%	-10%	.	?	.	42%
O=C(Nc1cc(C(F)(F)F)ccc1N1CCCCC1)c1cccc([N+](=O)[O-])c1	-1%	-4%	16µM*	i	i	-15%
COc1ccc(OC)c(-c2nnc3n2N=C(c2ccc(OC)c(OCC4CC4)c2)CS3)c1	.	.	4.6µM*	?	0.92µM*	?
Clc1ccccc1Cn1nnc2c(N3CCCC3)ncnc21	?	20µM*	i	i	i	32%
Cc1ccc(-c2nc(SCC(=O)NCc3ccco3)c3c(=O)n(C)c(=O)n(C)c3n2)cc1	.	.	?	i	i	13%
O=C(NCCSc1ccccn1)c1ccc(Cl)cc1	22%	15%	i	i	i	-9%
COC(=O)c1ccccc1NC(=O)Cn1c(=O)n(CCCC(=O)NCc2ccccc2OC)c(=O)c2ccccc21	.	.	i	i	i	11%
CN(C)CCN1C(=O)c2cccc3cc([N+](=O)[O-])cc(c23)C1=O	10µM*	13µM*	2.6µM*	?	8.2µM*	?
O=C(Cc1ccccc1)Nc1ncnc2c1C(c1ccccc1)c1c(ccc3ccccc13)O2 (stereo unspecified)	.	.	18µM*	i	?	-31%
CS(=O)(=O)N(CCCC(=O)N1CCCCCC1)c1cccc(Cl)c1	-2%	1%	?	i	i	.
O=C(c1ccc(Br)cc1)N(Cc1nc2ccccc2c(=O)[nH]1)C1CCCC1	?	23µM*	?	i	16µM*	-33%
CCc1ccc(NC(=O)c2cc3c([nH]c2=O)CC(C)(C)CC3=O)cc1	.	.	i	i	i	16%
Cc1ccc(C(=O)Nc2cccc(C(F)(F)F)c2)cc1Nc1cnccn1	-1%	0%	i	i	i	0%
Fc1ccc([C@@H]2Nc3ccccc3[C@@H]3C=CC[C@@H]32)cc1	.	.	i	i	i	6%
COc1ccccc1/C=C/C(=O)Oc1cccc2cccnc12	0%	0%	i	?	i	.
Cc1ccc(OCC(=O)OCc2nc3scc(-c4ccccc4)c3c(=O)[nH]2)cc1C	9%	0%	?	i	i	-3%
SMILES	HT1080NT lethal	HT1080 IDH1KD tx	KB-V1 MDR tox	ATXN viability	KB-3-1 cytotox	ATXN2 expr inh
Cc1nc([N+](=O)[O-])c(C(=O)OCc2ccccc2Br)n1C	-10%	-3%	21µM*	i	?	-7%
Cc1ccc(C(=O)N/N=C/c2ccc([N+](=O)[O-])s2)cc1	?	?	?	i	i	2.2µM*
Cc1cccc(OCC(=O)NC(C)C(=O)N/N=C/c2c(OCc3ccccc3)ccc3ccccc23)c1 (stereo unspecified)	?	?	16µM*	i	?	12%
Cc1ccc(C)c(CN2CCC(CNC(=O)Nc3ccc(F)c(Cl)c3)CC2)c1	26µM*	18µM*	i	i	?	?
Nc1ccc(C(=O)c2cc3c(ccc4ccccc43)[nH]2)cc1	.	.	.	.	.	-12%
COc1cccc(CNC(=O)C2CCN(S(=O)(=O)c3ccc(C)cc3)CC2)c1	18%	9%	i	i	i	14%
COc1ccccc1C1CN(CC(=O)N2CCC(N3CCOCC3)CC2)Cc2ccccc2O1 (stereo unspecified)	.	.	.	i	.	.
C=CC[C@@H](CC(=O)N(CCO)Cc1ccccc1)C(=O)N[C@H](COC(=O)[C@@H](CC=C)CC(=O)OC(C)(C)C)C(C)(C)C	-4%	-18%	i	28µM*	i	?
COC1=CC(=O)c2ccccc2C1=O	12µM*	5.2µM*	?	i	16µM*	28µM*
O=C1CCCc2c(O)cccc21	.	.	.	i	.	57%
COc1ccc(/C=N/NC(=O)c2ccoc2C)cc1COc1c(C)cccc1C	4.6µM*	5.2µM*	?	?	?	-16%
CCCCCCCNC(=O)C1(CC2CC(c3ccc(Cl)cc3)=NO2)CCN(C(=O)Cc2ccc(F)cc2)CC1 (stereo unspecified)	0%	0%	i	i	i	0%
Cc1cc(NC(=O)c2ccccc2Cl)ccc1NC(=O)c1ccccc1	.	.	i	i	i	3%
COc1ccc(-c2cnnn2-c2ccc(NC(=O)c3ccccc3OC)cc2)cc1	.	.	i	.	?	.
CC(C)CNc1nc(N)c([N+](=O)[O-])c(N2CCCCCC2)n1	?	?	9.2µM*	i	18µM*	-12%
Cn1c(C(=O)N2CCCC(C(=O)NCCCSC3CCCCC3)C2)cc2sccc21 (stereo unspecified)	-4%	-13%	8.2µM*	i	i	-1%
